HEK293 cAMP cs: qHTS Assay for Agonists of the Thyroid Stimulating Hormone Receptor: Activators of Intracellular cAMP Concentrations in Parental HEK 293; parental HEK293 CNG cAMP sensor, membrane potential fluorescence; Potency, µM (highest dose often 57.1 µM), for inactives: at the top dose activation, hits mostly activators; 73,000 tested, 2.5% active; AID 938, 2007; further: % of control where 0% means no effect; nearly all actives have a fitted effect of over 55% in size
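Counterscreen for endogenous-receptor signalling: CNG-channel HEK 293 cells report cAMP rise by membrane depolarization. After 60 min dye equilibration with 100 uM RO 20-1724, compounds incubated 30 min before bottom-read fluorescence at 590 nm.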
TSHR ag: qHTS Assay for Agonists of the Thyroid Stimulating Hormone Receptor; 73,000 tested, 0.48% active; AID 926, 2007; Potency, µM (top dose mostly 57.1 µM), without a hit: at the highest dose activation, most hits filed as activators; HEK293-CNG-TSHR cells (CNG channel as cAMP sensor), membrane potential dye, cAMP; Thyrotropin receptor (Homo sapiens), P16473; active means well fitted activation curve with a large enough effect in the main read-out, with a control signal flat, not every such curve was filed as active; inconclusive means small, poorly fitted or top-dose-only effect, or a change in a side signal; inactive means no such curve, though single readings can be large or run the other way; % of control where 0% means no effect;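 further: the control signal comes from parental cells without the receptor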
Target sequence (P16473 whole entry, looked up): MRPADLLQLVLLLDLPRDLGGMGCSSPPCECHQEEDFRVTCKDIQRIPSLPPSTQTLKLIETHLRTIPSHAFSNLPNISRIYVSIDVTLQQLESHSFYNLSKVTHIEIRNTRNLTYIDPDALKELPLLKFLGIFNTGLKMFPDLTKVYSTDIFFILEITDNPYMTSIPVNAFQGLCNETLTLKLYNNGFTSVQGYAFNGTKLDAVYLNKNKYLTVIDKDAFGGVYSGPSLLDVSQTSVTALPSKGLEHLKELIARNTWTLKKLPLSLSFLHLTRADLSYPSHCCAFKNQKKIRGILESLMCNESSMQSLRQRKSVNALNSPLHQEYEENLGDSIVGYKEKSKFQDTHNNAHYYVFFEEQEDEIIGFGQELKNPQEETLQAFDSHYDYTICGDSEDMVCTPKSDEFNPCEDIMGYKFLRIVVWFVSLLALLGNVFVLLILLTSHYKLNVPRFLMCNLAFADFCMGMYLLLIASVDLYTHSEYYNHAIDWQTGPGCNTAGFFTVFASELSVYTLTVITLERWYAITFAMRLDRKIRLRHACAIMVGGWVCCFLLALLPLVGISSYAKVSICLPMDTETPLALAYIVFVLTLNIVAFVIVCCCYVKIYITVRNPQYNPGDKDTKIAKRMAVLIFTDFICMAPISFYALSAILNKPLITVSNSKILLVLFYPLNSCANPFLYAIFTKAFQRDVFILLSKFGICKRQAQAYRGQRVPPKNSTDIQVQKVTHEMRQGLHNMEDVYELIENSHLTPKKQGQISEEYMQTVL
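HEK 293 cells stably expressing TSHR and a cAMP-gated CNG channel; parental CNG-only cells as counterscreen. Cells preloaded 60 min with membrane potential dye plus 100 uM RO 20-1724, then compound 30 min; fluorescence read at 590 nm.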
CRE Fsk mod: Cell signaling CRE-BLA (Fsk stim) | Potency, µM (titrated, usually from 38.2 µM), for the others: top-dose activity change, negative = inhibition, hits mostly activators | 71,000 tested, 2.5% active | AID 662, 2007 | CHO CRE-bla reporter (cAMP response element driving beta-lactamase), forskolin EC10, beta-lactamase ratio; active means well fitted activation curve with a large enough effect in the signal ratio, with a control signal flat, not every such curve was filed as active; inconclusive means small, poorly fitted or top-dose-only effect, or effect the other way, or a change in a side signal; the % refers to the signal ratio; further: % of control where 0% means no effect
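The 460nm/530nm emission ratio after CCF4 loading defined %Activity, from which AC50 values were obtained. CRE-bla CHO cells received compound dilution series together with an EC10 level of NKH 477 for 3 hours at 37 degrees Celsius.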
Tau filament bind: qHTS Assay for Tau Filament Binding. Potency, µM (top dose mostly 57.1 µM), for inactives: at the highest dose activity change, negative = inhibition. 71,000 tested, 2% active. AID 596, 2007. recombinant tau filaments, thioflavin S fluorescence, 15 h; filaments grown with octadecylsulfate alongside compound. Microtubule-associated protein tau (Homo sapiens), P10636;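 further: on the % scale 0 is the no-effect control and ±100 the full control effect; actives lower thioflavin S fluorescence by blocking filaments or displacing dye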
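Quantitative HTS: thioflavine S signal from ODS-induced tau filaments, excited at 450 nm, emission 510 nm. Conditions: 1 uM tau, 30 uM ODS, 15 h at 37 C, pH 7.4.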
ERK AVP block: qHTS Assay for Inhibitors of the ERK Signaling Pathway using a Homogeneous Screening Assay | 72,000 tested, 0.99% active | Potency, µM (doses to about 57.5 µM), without a hit: at the highest dose activity, negative = inhibition, most hits filed as inhibitors | HEK293-V1b, vasopressin-stimulated pERK AlphaScreen | AID 995, 2007; further: on the % scale 0 is the no-effect control and ±100 the full control effect; nearly all actives have a fitted effect of over 55% in size
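HEK293 cells stably expressing V1b receptor, seeded overnight in 1% FBS, were treated with compounds for 30 min at 37C, then stimulated 5 min with 25 nM vasopressin; phospho-ERK read by AlphaScreen SureFire after lysis.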
Starred values were filed as active, the others as inactive; u = inconclusive; x = not tested or not shown; ! = not confirmed by another sample; [ ] = dose if it differs, or a comment. Hits are enriched below; roughly 7.6% of the tested compounds scored in any of these assays. Unless noted, the call rests on the fitted dose curve; in most records, active means well fitted curve in the direction sought with a large enough effect; inconclusive means small, poorly fitted or top-dose-only effect, or another doubt; inactive means no such curve, though single readings can be large; an effect the other way counts as inactive or inconclusive. Potency means the concentration at half of the fitted maximal effect.

SMILES	HEK293 cAMP cs	TSHR ag	CRE Fsk mod	Tau filament bind	ERK AVP block
CN(C)c1ccc(-c2nn3c(-c4ccncc4)nnc3s2)cc1	1%	5%	9%	-9%	-4%
O=C(O)CCCC[C@@H]1SC[C@H]2NC(=O)N[C@H]12	-3%	-2%	u	u	x
COc1ccc(-c2noc(-c3ccccc3C(=O)NCc3ccco3)n2)cc1OC	27%	43%	15%	10%	-17%
COc1cccc(/C=C/C2=CC3(C)CC2(C)C(c2cccc(OC)c2)CC3=O)c1 (stereo not given)	11%[11.4 µM]	3%[11.4 µM]	x	x	-21%[11.5 µM]
Cc1cc(C)cc(OCC(=O)Nc2ccc(N3CCCC3)cc2)c1	-13%	-5%	x	x	x
CCC(C)(C)n1nnnc1C(c1ccc(O)c(OC)c1)N1CCN(c2nc3ccccc3s2)CC1 (stereo not given)	u	u	-12%	4%	-15%
Cn1cccc1C(=O)N1CCC2(CC1)CCN(c1ccccc1)CC2	-2%	5%	-5%	-26%	-24%
CCC/C=C(\CCC)C(NS(=O)(=O)CC12CCC(CC1=O)C2(C)C)c1ccc(C(=O)OC)cc1 (stereo not given)	17%	x	u	-18%	25%
CC1(C(=O)Nc2nccs2)Cc2ccccc2C(=O)O1 (stereo not given)	17%	x	u	13µM*	25µM*
CS(=O)(=O)Nc1cccc(-c2nccc(NCc3ccccc3)n2)c1	-16%	12%	1%	4%	-3%
CCCC(=O)c1c(NC(C)C)cc(C)oc1=O	-1%	8%	13µM*	4%	-29%
CCn1c(=O)c(C)nn2c3ccccc3nc12	4%	-5%	13µM*	-5%	-23%
Cc1cc(N2CCOCC2)nc(SCC(=O)c2ccc(Cl)cc2)n1	u	u	10µM*	8%	-22%
N#CCCn1c(=O)c(-c2ccc(F)cc2)nc2cnc(N3CCNCC3)nc21	5%	1%	u	6%	3%
Cc1ccc(OCC(=O)Nc2ccc(-c3nc4ncccc4o3)cc2)c(C)c1	29%	16µM*	-4%	107%	-6%
c1ccc2c(c1)Cn1c-2nc2ccccc21	16µM*	u	9%	10%	-3%
CCc1nc(C)c(C#N)c2cc(OC)c(OC)cc12	4%	9%	u	3%	25µM*
Cc1cccc(N2CCN(C(=O)c3cn(C)c(=O)c4c3c3ccccc3n4C)CC2)c1C	24%	9%	u	65%	20µM*
CCOC(=O)C(C)Sc1ncnc2nc[nH]c12 (stereo not given)	4%	4%[11.4 µM]	-2%	3%	-11%
COc1ccc(-n2nc(C(=O)N3CCN(Cc4ccc5c(c4)OCO5)CC3)c3ccccc3c2=O)cc1	6%	1%[11.4 µM]	0%	-8%	6%
O=c1cnc2cnc(N3CCOCC3)nc2n1Cc1cccs1	u	u	u	-9%	12%
CN(Cc1cccs1)c1ncnc2sccc12	16µM*	u	-1%	4%	17%
CCn1c(SCC(=O)Nc2nc3ccc(OC)cc3s2)nc2c1c(=O)n(C)c(=O)n2C	17%	27%	2µM*	-12%	u
CN(C)c1ccc(-c2cncnc2N(C)Cc2ccco2)cc1	-3%	x	1%	-20%	u
CCc1cc2ccccc2nc1SCC(=O)Nc1cc(C)on1	25µM*	u	14%	48%	-10%
SMILES	HEK293 cAMP cs	TSHR ag	CRE Fsk mod	Tau filament bind	ERK AVP block
O=C(Nc1ccccc1)N1CCC2(CC1)CCN(C(=O)c1ccco1)CC2	-7%	0%	-19%	5%	-10%
O=C(Nc1ccc(Nc2ccccc2)cc1)N1CCOCC1	-1%	-1%	-1%	16µM*	-7%
COc1cc2cc(C(c3nnnn3C3CCCCC3)N(C)C3CCCCC3)c(=O)[nH]c2cc1OC (stereo not given)	u	u	13µM*	7%	-24%
N#Cc1cc2c(=O)n3ccccc3nc2n(CCCN2CCOCC2)c1=O	-7%	-1%	10µM*	0%	-25%
NC(=O)c1cccc(N)c1	2%	2%	-7%	u	-15%
CC(C)N(CCNC(=O)c1ccc(Cc2nc3ccccc3[nH]2)cc1)C(C)C	-13%	-4%	x	x	x
Cc1cc(NC(=O)CSc2nc(C(C)C)nc3c2c(=O)n(C)c(=O)n3C)no1	u	u	10µM*	25%	x
CCOC(=O)c1c(-c2cccs2)csc1NC(=O)CN1CC(C)OC(C)C1 (stereo not given)	22%	27%	2.5µM*	7%	11%
CCCn1c(NC(=O)c2ccc(Cl)c(S(=O)(=O)N3CCCC3)c2)nc2ccccc21	16µM*	u	u	34%	3.2µM*
CC1Cc2c(COc3ccccc3)nc3c(c2CO1)CN(CCOc1ccccc1)CC3 (stereo not given)	5%[11.4 µM]	10%[11.4 µM]	x	x	-2%[11.5 µM]
COc1ccccc1N1CCN(S(=O)(=O)c2ccc3c4c(cccc24)C(=O)N3C)CC1	-3%	-1%	16%	25µM*	4%
CC1CN(S(=O)(=O)c2cn(C)c(=O)n(C)c2=O)CC(C)O1 (stereo not given)	23%	40µM*	0%	3%	x
c1ccc(-n2nnnc2SCc2cccc3nsnc23)cc1	20µM*	u	19%	35%	11%
CCCCNc1nc(C)nc2c1nc(-c1ccccc1)n2C(C)CCCN(CC)CC (stereo not given)	u	u	-4%	62%	-15%
COc1nc(Nc2ccc(OC)c(Cl)c2)nc(OC)n1	-2%	-2%	10µM*	18%	-18%
COc1ccc(C2C(C(=O)NCc3ccccn3)c3cc(OC)c(OC)cc3C(=O)N2C)cc1 (stereo not given)	5%	0%	6%	3%	39%
COc1ccc(CNc2cc(-c3ccoc3)ncn2)c(OC)c1	5%	x	4%	-20%	-13%
COc1cc(C(=O)OCn2nnc3ccccc3c2=O)cc(OC)c1OC	-4%	13%	6.3µM*	4%	-21%
O=c1c(-c2cc(F)cc(F)c2)nc2cnc(N3CCOCC3)nc2n1-c1ccccc1	u	u	u	73%	8%
CCCN(CCC)C[C@@H]1CCCCN1CCNC(=O)N1c2ccccc2C(=O)Nc2cccnc21	15%	5%	-6%	40µM*	8%

Screening results (PubChem BioAssay)
